According to ChEMBL document CHEMBL1157539, “Thousands of chemical starting points for antimalarial lead identification” (Nature, 2010):

These molecules were tested on HepG2 (assay: GSK_TCMDC: Percent inhibition of human HepG2 cell line. Test compounds present at 10uM.).
Type: functional

Inhibition, 0%:
Cc1cc2nc(-c3ccc(C(=O)NC4CCN(Cc5ccccc5)CC4)cc3)[nH]c2cc1C
COc1ccc(-n2ccnc2SCC(=O)Nc2cccc(C(F)(F)F)c2)c(OC)c1
Cc1nc(C)c(-c2ccc(C(F)(F)F)cc2)c(O)c1Br
CC[C@H](C)CNC(=O)c1ccnc(-c2cccc(CN(C)C3CCN(C)CC3)c2)c1.O=C(O)C(F)(F)F
